Experimental findings from ChEMBL document CHEMBL4513216, “Probing the Open Global Health Chemical Diversity Library for Multistage-Active Starting Points for Next-Generation Antimalarials” (ACS Infect Dis, 2020) are described below.

The campaign covered roughly 69,000 compounds. About 8,600 (12%) showed an effect of 50% or more. Many of the other results were omitted from the sample, so strong results are more common in it than they were.

The test system of the experiment is Plasmodium berghei. The experiment is described as follows: Screen against P. berghei liver stage (PbLuc), transformed with Luciferase, at 10uM. Type of experiment: functional, HepG2. As to conditions: tested at 10 uM.
Take `CCN(Cc1ccccc1)C(=O)CN1CCOC(Cn2cncn2)C1` (stereo not drawn): the INHIBITION is reported as -122%.
Consider `CC(c1ccccn1)N(C)Cc1ccc(CCC(C)(C)O)cc1` (stereo not drawn), for which the INHIBITION is 36.6%.
For `c1ccc(Cc2noc(CN3CCc4c(ncn4C4CC4)C3)n2)cc1` the value was 0.411%; for `N#Cc1c(Cl)nsc1NCc1ccnc(OCC(F)(F)F)c1`, 81.7%; for `CCc1ncc(CN2CCC3(CCCN(CC4CCC4)C3)C2)cn1` (stereo not drawn), 57.5%.
For `COC1[C@@H]2CC[C@H]1CN(c1nc(C)nc3sccc13)C2` (stereo partly drawn), the INHIBITION worked out at 72.6%.
For `c1ccc2ncc(CC3CNCCOC3)cc2c1` (stereo not drawn) the value was 3.48%.
In the case of `COC1COC2(CCN(Cc3ccccc3C)CC2)C1` (stereo not drawn), the INHIBITION was 37.1%.
For `Cc1nc(C)n(CC2CN(Cc3cc(C#N)ccc3F)CCO2)n1` (stereo not drawn) the value was 51.1%; for `O=C1CC2(CCCNC2)C(=O)N1Cc1ccc(F)cc1` (stereo not drawn), 4.06%; for `O=C(c1cccc(F)c1F)N1CCn2c(nnc2C(F)(F)F)C1`, 34.6%.
Under `CC(C)c1nccn1-c1cncc(C2CCCN(C3CCCC3)C2)n1` (stereo not drawn) stands 41.2%; under `CCOCCCNC(=O)C(NC(=O)Cc1cccs1)c1ccccc1` (stereo not drawn), 34.2%.
For `CCOc1ccc(Cl)c(C(=O)NCCc2ncc[nH]2)n1` the value was 6.05%; for `CNS(=O)(=O)CC(=O)NC(c1cc(C)sc1C)C(C)C` (stereo not drawn), 16.6%.
Take `CN1C(=O)CCC12CCCN(Cc1nccs1)C2` (stereo not drawn): the INHIBITION is listed as 59%.
For `O=C(CCCOc1ccccc1F)NCCCC(=O)Nc1cn[nH]c1` the value was 51.7%; for `CCc1oc(C(=O)N2CCC(N(CC)C(C)=O)C2)cc1CN(CC)CC` (stereo not drawn), 19.4%; for `CCN(CC)S(=O)(=O)NCCc1cc(C)ccc1OC`, -12.9%.
Take `CCN1CCc2c(sc3c2C(=O)NC(C=Cc2ccccc2)N3)C1` (stereo not drawn): the INHIBITION was 15.1%.
In the case of `Cc1cc(Br)ccc1C(=O)N(C)CCNS(C)(=O)=O`, the INHIBITION is given as 35.9%.
For `O=C(O)c1cc(S(=O)(=O)Nc2ccccc2)cc2c1OCCO2` the value was 31.8%; for `Cc1cc(CNC2CCCN(Cc3noc(C4CC4)n3)C2)on1` (stereo not drawn), 46.2%.
With `O=C(c1cnccn1)N1CCCC2(COCCN(CC3CC3)C2)C1` (stereo not drawn), the INHIBITION is on record as 37%.
Under `CCC(Nc1ccc(Oc2ccccc2OC)cc1)C(N)=O` (stereo not drawn) stands -34.1%; under `CCN(CC)S(=O)(=O)N1CCCN(CC(=O)NC(C)C)CC1`, 57.2%; under `CCOC(=O)c1sc2ccsc2c1CNC(=O)CCOC`, 61.6%.
With `c1cnc2c(c1)cc(C1CCOCC1)n2CCN1CCOCC1`, the INHIBITION was 32.4%.
`CCN1CC[C@]2(CN(Cc3nccs3)C[C@H]2c2ccccc2)C1=O`: the INHIBITION was 13.7%.
Under `CCN(C)c1ncnc2c1CCN(Cc1ccc(OC)cc1)CC2` stands 34.1%; under `CC(C)CNC(=O)c1c(-n2cnnn2)sc2c1CCCC2`, 68.1%.
Under `Cc1cc(C)n(-c2cncc(NCCNS(C)(=O)=O)n2)n1` stands 29%; under `O=C1CC2(CCN(Cc3ccoc3)C2)CN1c1ccc2c(c1)OCO2` (stereo not drawn), 60.3%; under `Cc1cc2c(=O)n3c(nc2s1)CCN(C(=O)c1ccn(C)n1)CC3`, 0.301%.
Turning to `CC(=O)N(C)Cc1ccccc1NCc1c(C)cccc1C`, the INHIBITION turned out to be 50.2%.
For `CC(C)N(C)Cc1nnc2n1CCCN(c1ncccn1)C2` the value was 29.5%.
Under `Cn1ccc(C(=O)NC2CCC23CCN(Cc2ccc(F)cc2)CC3)c1` (stereo not drawn) stands -9.02%; under `C[C@@H]1CN(C2CCN(c3ccccc3F)CC2)C[C@]1(C)O`, 47.9%; under `CN(C)CCCC(=O)N1C[C@@H]2CC[C@H]1CN(Cc1ccccc1)C2`, 11.2%.
Under `CCCOC1CCCN(C(=O)c2csc(S(N)(=O)=O)c2)C1` (stereo not drawn) stands 0.991%.
Regarding `CC(C)c1nnc2sc(CC3CN(Cc4ccccc4)CCO3)nn12` (stereo not drawn), the INHIBITION was 42.8%.
Consider `CCc1nnc(CN(C)Cc2cccc(C(=O)Nc3nccs3)c2)o1`, for which the INHIBITION was 70.9%.
For `NC(=O)C1CCN(C(=O)NCc2ccccc2-n2cccn2)C1` (stereo not drawn) the value was 0.914%; for `NC(=O)COc1ccc(CNCc2ccc(F)c(F)c2)cc1`, -33.2%; for `COc1ccc(C(N)=O)cc1NCc1ncc(C(C)(C)C)o1`, 15.7%.
Under `Cc1nc(C(C)C)sc1C(=O)NCCNc1ncccn1` stands 26.5%.
Take `CN(C)C(=O)[C@H]1C[C@H]2OCC[C@H]2N(Cc2ccc3ccccc3n2)C1`: the INHIBITION came out at 25.2%.
Consider `CS(=O)(=O)NCCN1CCSCC1c1ccc(Cl)cc1` (stereo not drawn), for which the INHIBITION is on record as -3.39%.
Under `Cc1cc(N(C)C)nc(C2COCCN2Cc2cscn2)n1` (stereo not drawn) stands 45.9%; under `O=C1CCC2(CCC(NC(=O)NCc3cccnc3)CC2)N1` (stereo not drawn), 35.8%; under `COC(=O)c1sc(NCc2ccc(N3CCC(O)CC3)c(F)c2)nc1Cl`, 91.2%.
For `CCOc1ccccc1Oc1ccc(CN)cn1` the value was 60.3%.
Under `Cc1nc(C2CCN(C)CC2)cc(N2CCOc3ccc(Cl)cc3C2)n1` stands 94.3%; under `O=C(C1CCC1)N1C[C@H]2CC[C@@H](C1)N(S(=O)(=O)c1ccccc1)C2`, -49.3%.
Take `CC(C)c1sc(Cl)nc1C(=O)NCc1ccncc1`: the INHIBITION is -23%.
Under `c1cnc(-c2nn3c(CN4CCCCCC4)nnc3s2)cn1` stands 21.7%; under `Cc1nc2sccn2c1CN(CCCN(C)C)Cc1ccco1`, 33.5%; under `CN1CC(c2cc(O)nc(NCc3ccccc3Cl)n2)CC1=O` (stereo not drawn), 30.4%.
Turning to `CN(C)S(=O)(=O)N1CCC2(CC1)CC(OCC1CC1)CO2` (stereo not drawn), the INHIBITION came to 28.2%.
On to `CC(=O)N1CCC(NC(=O)c2cc(Cl)ccc2O)CC1`, for which the INHIBITION worked out at 61%.
Under `Cc1ccc(NS(=O)(=O)c2cnn(-c3ccccc3)c2)c(C(=O)O)c1` stands 22.5%; under `Cn1cncc1C(=O)N1CCOC2(COCCN(CC3CC3)C2)C1` (stereo not drawn), -8.23%; under `Cc1n[nH]c(C)c1-c1nccnc1CC1CCNC1` (stereo not drawn), 25%.
For `Cc1cc(-c2cnn(CCNC(=O)C3CC3)c2C2CC2)on1` the value was 59.7%.
For the molecule `CCn1cnnc1CNC(=O)N1CCOCC1`, the INHIBITION is given as -4.1%.
Under `CC(C)N(C)CC(=O)NCCc1nc(C(F)(F)F)cs1` stands -48.9%; under `CC(C)S(=O)(=O)N1CCC(Cc2cccc(C(=O)O)c2)C1` (stereo not drawn), 1.37%; under `O=C(CCn1cncn1)N1C[C@@H]2CC[C@H]1CN(Cc1ccncc1)C2`, 22.4%.
For `Cc1ccccc1C1(CNCc2cnc(N3CCOCC3)nc2)CC1` the value was -5.22%; for `CC(C)c1cc(=O)[nH]c(C(C)(C)N)n1`, -39.2%.
`Cc1ccc(C(=O)Nc2ccc(OC3CCN(C)CC3)cc2)c(C)c1`: the INHIBITION was found to be 47%.
For `COCc1cnc2n1CCN(C(=O)C1=CCCC1)C2C` (stereo not drawn) the value was -56.3%; for `Cc1cccc2c1NC(c1cnc(C3CCC3)s1)NC2=O` (stereo not drawn), 39.3%.
Turning to `Cc1ccc(CNCCN2CCOCC2)o1`, the INHIBITION is on record as 5.34%.
On to `Cc1cc(C(=O)N(C)Cc2ccccc2OCC(C)C)cc(=O)[nH]1`, for which the INHIBITION was 58.1%.
On to `O=C(c1ncncc1Cl)N1CCN(c2ccc(Cl)cc2)CC1`, for which the INHIBITION worked out at 44%.
Under `COCC(O)CN1CCC(NC(=O)c2ccccc2Cl)CC1` (stereo not drawn) stands 19.6%.
With `CS(=O)(=O)N1CCc2ccc(=O)n(CCN3CCCC3)c2CC1`, the INHIBITION is given as 46.4%.
Regarding `CC(C)CNC(=O)CN(CC(=O)NCC(C)C)S(C)(=O)=O`, the INHIBITION was found to be 37.4%.
With `COc1cccc2c1OCC(NCCc1cnn(-c3ccccc3)c1)C2` (stereo not drawn), the INHIBITION is reported as 77.6%.
Under `Cc1ccc2c(c1)CCC21CCN(C(=O)CO)CC1` stands 10.1%; under `CN(CCc1cccs1)C1CCCN(Cc2noc(C3CC3)n2)C1` (stereo not drawn), 51.8%.
For `COCCN1CCN(c2ncnc3nc(C)cc(C)c23)CC1`, the INHIBITION is given as -14.1%.
For `CN(C1CCN(c2ccccn2)CC1)S(=O)(=O)c1ccccc1F` the value was 21.5%; for `CCNc1cc2c(nn1)CCN(C(=O)c1ccsc1)C2`, 37.8%; for `CCc1noc(CS(=O)(=O)CC(=O)N2c3ccccc3CC2C)n1` (stereo not drawn), -21%.
Under `O=C(Cc1ccc2c(c1)OCCO2)NCc1ccc(-n2cncn2)nc1` stands 19.2%; under `CCNc1cc2c(nn1)CCN(C(=O)CCc1c(C)noc1C)C2`, 1.78%.
As to `CNC(=O)CCS(=O)(=O)Cc1nnnn1-c1ccccc1`, the INHIBITION was found to be 31.2%.
Under `CCc1nnc(Nc2cccc(C3CCN(C(=O)CO)CC3)n2)s1` stands 11.1%; under `Cc1nn(C)c(N2CCOCC2)c1CNCc1ccccc1CO`, -25.9%.
Turning to `CN1CCc2nc3cc(C(=O)NCc4cccs4)ccc3c(=O)n2CC1`, the INHIBITION was found to be 21.1%.
Under `O=C1[C@H]2CN(Cc3cccs3)C[C@H]2CN1c1ccsc1` stands 14.8%; under `CN(Cc1noc(C2CC2)n1)C1CCN(CCS(C)(=O)=O)C1` (stereo not drawn), -24.2%; under `Cc1nnc(N2CC[C@@H](OCC3CC3)[C@@H](Cc3ccccc3)C2)s1`, 92.5%.
For `Cc1ccc(C(=O)N2CC3(CCNCC3)c3cc(Cl)ccc32)cn1` the value was 5.04%.
Under `Cc1ccc(NC2CCN(C(=O)c3nccc4ccccc34)CC2)nn1` stands -45.9%.
Take `Cc1nc(CC(=O)N2CCCC2Cn2cccn2)cs1` (stereo not drawn): the INHIBITION is 19.4%.
Under `CC1(C)CN(CC(=O)NCc2ccccc2F)C[C@]1(C)O` stands -2.97%; under `Cn1ccc(CN2CCC3(CCCN3CC3CC3)CC2)n1`, 17.7%.
Under `CS(=O)(=O)c1ccc(NC(=O)NCCC2=CCCCC2)cc1` stands -165%; under `CN(C)C(=O)CN1CCC2(CCCN(Cc3cccn3C)C2)C1=O` (stereo not drawn), -10.2%; under `COc1ccc(NC(=O)CSc2nncn2-n2cccc2)c(OC)c1`, 31.6%.
Regarding `CN(Cc1nnc(C2CC2)n1C)C1CCN(CCc2cnn(C)c2)C1` (stereo not drawn), the INHIBITION worked out at 7.08%.
Under `Cc1ccc(OCc2occc2C(=O)N2CC[C@H](CO)[C@@H](O)C2)cc1` stands 26.6%; under `CC(C(=O)Nc1ccccn1)n1ccc(C(F)(F)F)n1` (stereo not drawn), 11%; under `O=C(NCc1ccc2c(c1)OCO2)c1ccc(N2CCCCC2)nn1`, 33.4%.
For `CC(C)(C)n1cc(C2=CCN(CCc3ccccn3)CC2)cn1` the value was 18.7%.
